Source: PubChem BioAssay (NCI)
This is part of a sample that, as a whole, favours compounds with a hit. Of some 83,000 tested, about 20% had one in any assay.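 The test compound was applied at a single concentration to cells in 96-well plates for 48 hours, and percent growth was recorded.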 A number with no mark means an inactive call. Calls of active or inactive are those of the source. Rule for the calls: active = growth percent below 10; inactive = the rest.

What follows are compounds tested on HL-60(TB) leukemia (assay: NCI-60 one-dose screen, 48 h (100 = growth as untreated, 0 = no growth, -100 = all killed)). Details: 10 µM unless noted.
`Nc1ccc(C2=NN(C(=O)c3cc(-c4ccc(Cl)cc4)nc4ccccc34)C(c3ccc(Cl)cc3)C2)cc1` (stereo not given) was tested, and the growth was -4.63% (active). For `O=C1C(Nc2ccccn2)=C(I)C(=O)c2ncccc21`, the growth was -55.5% (active). For `CCCCCCCC(=O)Nc1nc2[nH]c(CN3CCN(Cc4cccc(I)c4)CC3)c(CN3CCN(Cc4cccc(I)c4)CC3)c2c(=O)[nH]1`, the growth was -49.3% (active). In the case of `COc1ccc(C(O)c2cc3c(N)c(C(=O)Nc4cccc(Cl)c4)sc3nc2C)cc1` (stereo not given), the growth is reported as 0.332% (active). With `Cc1ccccc1-c1cc(Cc2ccc(F)cc2)c(=O)[nH]n1` the growth was 54.2%. `CCC#CC[C@H](O)C/C=C1/C(=O)C=C[C@@H]1C/C=C\CCCC(=O)OC` was tested, and the growth was 2.22% (active). Work on `CC(=O)O[C@H]1CC[C@]2(C)[C@H]3CC=C4[C@@H]5CC(C)(C)CC[C@]5(C(=O)N5CCN(CCC#N)CC5)CC[C@@]4(C)[C@]3(C)CC[C@H]2C1(C)C` yielded a growth of 12.9%. `COC(=O)[C@]1(C)CCC[C@]2(C)c3ccc(C(C)C)cc3C(=O)[C@@H](Br)[C@@H]12` was tested, and the growth was 68.1%. `CNc1ccc(CSc2ccc(C)cc2)cc1` was tested, and the growth was 11.8%. For `c1c2c(cc3c1OCO3)Cc1cc3c(cc1Cc1cc4c(cc1C2)OCO4)OCO3`, the growth was 116%. With `O=C1C=CC(=O)c2c(O)c(CO)c(CO)c(O)c21` the growth was 64.2%. In the case of `CSc1ccc(-c2cc(-c3ccc(NC(=O)CCCN4CCCC4)cc3)nc(-c3ccc(NC(=O)CCCN4CCCC4)cc3)c2)cc1`, the growth is reported as 60.8%. With `C[n+]1c2ccccc2nc2c(N)cc(N)cc21` the growth was 74.7%. For `COc1ccc(NC(=O)COc2ccccc2)c(C(N)=O)c1`, the growth was -7.37% (active). In the case of `O=C1/C(=C\c2cccn2C(=O)c2ccccc2)c2ccccc2N1c1c(Cl)cccc1Cl`, the growth is reported as 9.37% (active). `COc1ccc(NNS(=O)(=O)O)cc1` showed a growth of 103%. `C=C(C)[C@@H]1CC[C@]2(COCCCN)CC[C@]3(C)[C@H](CC[C@@H]4[C@@](C)(CCCNCCCN)[C@H](C(=C)C)CC[C@]43C)[C@@H]12` was tested, and the growth was -9.28% [100 µM] (active). With `O=C(O)[C@@H](Cc1ccc2ccccc2c1)NC(=O)n1c2ccccc2c2ccccc21` the growth was 6.8% (active). In the case of `CCCCCCCCCCCCCC1=NCC[N+]1(CCO)Cc1ccccc1` (stereo not given), the growth is reported as -63.8% (active). For `CCOC(=O)CNC(=O)Sc1ccc(C(C)(C)C)cc1`, the growth was 64.4%. For `O=Cc1cc2ccccc2nc1Nc1nccs1`, the growth was 99.5%. Compound `O=C(NCCN1CCOCC1)c1cncnc1Nc1ccc2c(ccn2Cc2ccccn2)c1` has a growth of 99.7%. Work on `Cc1ccc2nc(-c3c(CCCO)noc3N)[nH]c(=O)c2c1` yielded a growth of 89.8%. Compound `O=C(NN=C1CCCCC1)C(=O)NN=C1CCCCC1` has a growth of 81.5%. `CC(=O)OC1CC2CCC1(C)C2(C)C` (stereo not given) was tested, and the growth was 103%. For `CNCCCNc1ccnc2cc(Cl)ccc12`, the growth was -25% (active). For `CC[C@@H]1C(=O)N(C)c2cnc(Nc3ccc(C(=O)NC4CCN(C)CC4)cc3OC)nc2N1C1CCCC1`, the growth was -42.1% (active). Compound `O=C(NN(C(=O)c1ccccc1)c1cccs1)c1ccccc1` has a growth of 101%. `Cc1ccc(S(=O)(=O)N/N=C/C2(c3ccccc3)CC2)cc1` was tested, and the growth was 98.7%. In the case of `COc1ccc2nc3ccccc3c(NCc3ccc(C)cc3)c2c1`, the growth is reported as 0.0372% (active). For `COc1cc(/C=C2\CN(C)C/C(=C\c3cc(CN4CCCC4)c(O)c(OC)c3)C2=O)cc(CN2CCCC2)c1O`, the growth was 43.3%. `CCCCCCCCCCCCSC1=C(Cl)C(=O)C(OC)=C(OC)C1=O` was tested, and the growth was -46.2% (active). With `CC/C=C\C[C@H](O)C/C=C1/C(=O)C=C[C@@H]1C/C=C\CCCC(=O)OC(C)C` the growth was -38.3% (active). `Cn1cc(C(=O)c2nc(-c3c[nH]c4ccc(Br)cc34)no2)c2cc(F)ccc21` showed a growth of 94.7%. In the case of `CS(=O)(=O)N1CCN(Cc2cc3nc(-c4cccc5[nH]ncc45)nc(N4CCOCC4)c3s2)CC1` (tested in a mixture with another compound), the growth is reported as 5.83% (active). In the case of `c1ccc2c(c1)nc(CN1CCOCC1)n1cc(N3CCCC3)nc21`, the growth is reported as 83.4%. `CC(C)Cc1ccc(C(C)C(=O)NCc2ccc(Cn3c(=O)sn(-c4ccc(Cl)cc4)c3=O)cc2)cc1` (stereo not given) gave a growth of 95.8%. With `COc1cccc(/C=C2\COc3ccc(O)c(O)c3C2=O)c1` the growth was -20% (active). For `CCSc1oc(C)nc1[P+](c1ccccc1)(c1ccccc1)c1ccccc1`, the growth was 7.21% (active). Compound `Cc1ccc[n+](CC(=O)c2cccc3ccccc23)c1` has a growth of 96.9%.
